PubChem BioAssay
Inconclusive results are not listed. The source made the active and inactive calls.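 The calls were made as follows, unless noted: active = normalized viability below 100% at a tested concentration; inactive = the rest.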

Key:
[1] = growth inhibition of DIPG glioma cells, dose response, cell-based, SU-DIPG-XVII, MIPE5.0, CellTiter-Glo, qHTS (AID 1347060; cut-off not given, nearly all actives have AC50 up to about 26 µM;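 also: cells exposed to compound for 48 hours before viability readout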); details: SU-DIPG-XVII viability, CellTiter-Glo ATP luminescence
[2] = growth inhibition of DIPG glioma cells, dose response, cell-based, SU-DIPG-XIII, MIPE4.0, CellTiter-Glo, qHTS (AID 1347061; cut-off not given, nearly all actives have AC50 up to about 37 µM;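 also: cells exposed to compound for 48 hours before readout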); details: SU-DIPG-XIII viability, CellTiter-Glo ATP luminescence
[3] = growth inhibition of DIPG glioma cells, dose response, cell-based, JHH-DIPG-1, MIPE4.0, CellTiter-Glo, qHTS (AID 1347062; cut-off not given, nearly all actives have AC50 up to about 27 µM;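 also: cells exposed to compound for two days before readout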); details: JHH-DIPG-1 viability, CellTiter-Glo ATP luminescence
[4] = growth inhibition of DIPG glioma cells, dose response, cell-based, SU-DIPG-IV, MIPE4.0, CellTiter-Glo, qHTS (AID 1347063; cut-off not given, nearly all actives have AC50 up to about 30 µM;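 also: compound exposure lasted 48 hours before the viability readout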); details: SU-DIPG-IV viability, CellTiter-Glo ATP luminescence
[5] = growth inhibition of DIPG glioma cells, dose response, cell-based, SU-DIPG-XIII, MIPE5.0, CellTiter-Glo, qHTS (AID 1347064; cut-off not given, nearly all actives have AC50 up to about 23 µM;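 also: cells exposed to compound for 48 hours before the viability read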); details: SU-DIPG-XIII viability, CellTiter-Glo ATP luminescence
[6] = viability loss in pontine glioma line – cell-based, SU-DIPG-XXV, MIPE5.0, CellTiter-Glo, qHTS, dose response (AID 1347065; cut-off not given, nearly all actives have AC50 up to about 26 µM;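 also: cells exposed to compound for 48 hours before ATP readout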); details: CellTiter-Glo ATP luminescence
[7] = SU-DIPG-VI glioma cell viability, MIPE4.0 library, CellTiter-Glo luminescence, qHTS (AID 1347066; cut-off not given, nearly all actives have AC50 up to about 30 µM;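 also: cells exposed to compound for 48 hours before readout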); details: CellTiter-Glo ATP luminescence
[8] = JHH-DIPG-1 glioma cell viability, MIPE5.0 library, CellTiter-Glo luminescence, qHTS (AID 1347067; cut-off not given, nearly all actives have AC50 up to about 26 µM;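 also: cells exposed to compound for 48 hours before readout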); details: JHH-DIPG-1 glioma viability, CellTiter-Glo ATP luminescence
[9] = SU-DIPG-XXV glioma cell viability, MIPE5.0 library, qHTS (AID 1347068; cut-off not given, nearly all actives have IC50 up to about 30 µM;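 also: cells exposed to compound for 48 hours before viability readout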)
[10] = sensitizers of A549 cells to miR-34 induction, primary screen, imaging, A549 dox-inducible miR-34, nuclei and caspase counts (AID 1347080;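 active = compounds whose cell count with miR-34 switched on is under 0.7 times the count with it off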); details: A549 miR-34 inducible, Hoechst nuclei count, 48 h
[11] = modifiers of HSF1 nuclear foci, imaging, Selleck Cancer Library (AID 1347162; in the data active = plate-normalised HSF1 focus index below about 0.46); details: human cells, at 10 µM; SSMD: measured here: HSF1 foci SSMD mean; cell count: measured here: cell number; plate-normalised HSF1 focus index: stronger effect = lower value
[12] = survival rescue of mitochondrial mutant cells in low glucose, primary screen, MELAS cybrids, Rieske KO mouse fibroblasts, CellTiter-Glo (AID 1508586;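 active = mean z-score across replicates of 1.96 or higher in either the MELAS or the Rieske mutant cell line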;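 also: z relative to plate mean and SD of compound and empty wells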)
[13] = ovarian cancer cell viability with rucaparib, profiling panel, oncology-focused library, rucaparib conditional (AID 1508598); details: patient-derived ovarian cancer cells, CellTiter-Glo viability, 144 h, stronger effect = lower value
[14] = LFS_MB_P medulloblastoma growth inhibition, cell-based, chromothripsis tumors, cisplatin or BGB combos (AID 1671449; in the data active = inhibition above about 80%;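 also: cells exposed for 96 hours; 0% = vehicle DMSO and 100% = killing by high DMSO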); details: LFS_MB_P medulloblastoma cells
[15] = HDN33 neuroblastoma growth inhibition, cell-based, chromothripsis tumors, cisplatin or BGB combos (AID 1671450; in the data active = inhibition above about 80%;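 also: cells exposed to compound for four days; 0% = vehicle DMSO and 100% = cell killing by high DMSO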); details: HDN33 neuroblastoma cells, stronger effect = higher value
[16] = ICB984 medulloblastoma cell growth inhibition, synergistic combos for chromothripsis tumors, cisplatin or BGB combos (AID 1671451; call rule not given here;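 also: cells exposed for 96 hours before readout; 0% = vehicle DMSO and 100% = killing by high DMSO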); details: ICB984 medulloblastoma cells, drug combinations, stronger effect = higher value
[17] = HTB85 osteosarcoma cell growth inhibition, synergistic combos for chromothripsis tumors, BGB or cisplatin IC20 combos (AID 1671453; in the data active = inhibition above about 80%;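 also: cells exposed for 96 hours before readout; 0% = vehicle DMSO and 100% = high DMSO killing control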); details: HTB85 osteosarcoma cells, drug combinations, stronger effect = higher value
[18] = MDA-MB-436 breast carcinoma cell growth inhibition, synergistic combos for chromothripsis tumors, BGB or cisplatin combos (AID 1671458; call rule not given here;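 also: cells exposed for 96 hours; 0% = vehicle DMSO and 100% = killing by high DMSO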); details: MDA-MB-436 breast carcinoma growth inhibition, drug combinations, stronger effect = higher value
[19] = growth inhibition of BT084 medulloblastoma cells, cell-based, ICGC_MB145, cisplatin and BGB IC40 combos (AID 1671461; in the data active = inhibition above about 80%;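 also: cells exposed to drugs for 96 hours; 0% = vehicle DMSO and 100% = high DMSO full killing control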); details: drug combinations, stronger effect = higher value
[20] = growth inhibition of RCMB18 medulloblastoma cells, cell-based, cisplatin and BGB IC40 combos (AID 1671462; in the data active = inhibition above about 80%;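 also: cells exposed to compound for four days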); details: stronger effect = higher value

For `Nc1ccc(-c2ccc3ncc4ccc(=O)n(-c5cccc(C(F)(F)F)c5)c4c3c2)cn1`, the AC50 [1] was 93.4 nM (active), the AC50 [2] was 132 nM (active) and the AC50 [3] was 74.3 nM (active). The AC50 [4] was 33.2 nM (active), the AC50 [5] was 23.5 nM (active) and the AC50 [6] was 20.9 nM (active). For the same compound, the AC50 [7] was 187 nM (active), the AC50 [8] was 166 nM (active) and the IC50 [9] was 235 nM (active). For the same compound, the fold change ([10]; stronger effect = lower value, cell number ratio, induced over uninduced) was 1 (inactive), the fold change ([10]; measured here: relative caspase fold change +Dox/-Dox) was 1.14 and the cell count ([10]; measured here: total cells with miR-34 induction, stronger effect = lower value) was 1420. The cell count ([10]; measured here: total cells without miR-34 induction) was 1410, the SSMD [11] was 2.81 and the cell count [11] was 6780. For the same compound, the plate-normalised HSF1 focus index [11] was 1.15 (inactive), the z-score ([12]; MELAS cybrid survival, CellTiter-Glo 48 h, stronger effect = higher value) was 3.27 (active) and the z-score ([12]; Rieske KO mouse fibroblast survival, CellTiter-Glo 72 h) was -0.678. The viability ([13]; at 0.000305 µM, OCI-C5x cells, with rucaparib 10 µM, 100% = cells with rucaparib alone) was 117% (inactive), the viability ([13]; at 0.000305 µM, OCI-C5x cells, without rucaparib) was 112% (inactive) and the viability ([13]; at 0.000305 µM, OCI-P5x cells, with rucaparib 20 µM, 100% = cells with rucaparib alone) was 87.4% (active). For the same compound, the viability ([13]; at 0.000305 µM, OCI-P5x cells, without rucaparib) was 87.8% (active), the viability ([13]; at 0.00122 µM, OCI-C5x cells, with rucaparib 10 µM, 100% = cells with rucaparib alone) was 107% (inactive) and the viability ([13]; at 0.00122 µM, OCI-C5x cells, without rucaparib) was 119% (inactive). The viability ([13]; at 0.00122 µM, OCI-P5x cells, with rucaparib 20 µM, 100% = cells with rucaparib alone) was 89.2% (active), the viability ([13]; at 0.00122 µM, OCI-P5x cells, without rucaparib) was 90.5% (active) and the viability ([13]; at 0.00488 µM, OCI-C5x cells, with rucaparib 10 µM, 100% = cells with rucaparib alone) was 118% (inactive). For the same compound, the viability ([13]; at 0.00488 µM, OCI-C5x cells, without rucaparib) was 83.6% (active), the viability ([13]; at 0.00488 µM, OCI-P5x cells, with rucaparib 20 µM, 100% = cells with rucaparib alone) was 79.7% (active) and the viability ([13]; at 0.00488 µM, OCI-P5x cells, without rucaparib) was 60.8% (active). For the same compound, the viability ([13]; at 0.0195 µM, OCI-C5x cells, with rucaparib 10 µM, 100% = cells with rucaparib alone) was 113% (inactive), the viability ([13]; at 0.0195 µM, OCI-C5x cells, without rucaparib) was 72% (active) and the viability ([13]; at 0.0195 µM, OCI-P5x cells, with rucaparib 20 µM, 100% = cells with rucaparib alone) was 70.7% (active). For the same compound, the viability ([13]; at 0.0195 µM, OCI-P5x cells, without rucaparib) was 49.8% (active), the viability ([13]; at 0.0781 µM, OCI-C5x cells, with rucaparib 10 µM, 100% = cells with rucaparib alone) was 109% (inactive) and the viability ([13]; at 0.0781 µM, OCI-C5x cells, without rucaparib) was 92.2% (active). For the same compound, the viability ([13]; at 0.0781 µM, OCI-P5x cells, with rucaparib 20 µM, 100% = cells with rucaparib alone) was 77.9% (active), the viability ([13]; at 0.0781 µM, OCI-P5x cells, without rucaparib) was 63.5% (active) and the viability ([13]; at 0.313 µM, OCI-C5x cells, with rucaparib 10 µM, 100% = cells with rucaparib alone) was 109% (inactive). For the same compound, the viability ([13]; at 0.313 µM, OCI-C5x cells, without rucaparib) was 89.4% (active), the viability ([13]; at 0.313 µM, OCI-P5x cells, with rucaparib 20 µM, 100% = cells with rucaparib alone) was 73.5% (active) and the viability ([13]; at 0.313 µM, OCI-P5x cells, without rucaparib) was 65.9% (active). The viability ([13]; at 1.25 µM, OCI-C5x cells, with rucaparib 10 µM, 100% = cells with rucaparib alone) was 62.2% (active), the viability ([13]; at 1.25 µM, OCI-C5x cells, without rucaparib) was 70.5% (active) and the viability ([13]; at 1.25 µM, OCI-P5x cells, with rucaparib 20 µM, 100% = cells with rucaparib alone) was 67.9% (active). For the same compound, the viability ([13]; at 1.25 µM, OCI-P5x cells, without rucaparib) was 54.1% (active), the viability ([13]; at 5 µM, OCI-C5x cells, with rucaparib 10 µM, 100% = cells with rucaparib alone) was 33.1% (active) and the viability ([13]; at 5 µM, OCI-C5x cells, without rucaparib) was 29.5% (active). For the same compound, the viability ([13]; at 5 µM, OCI-P5x cells, with rucaparib 20 µM, 100% = cells with rucaparib alone) was 10.8% (active), the viability ([13]; at 5 µM, OCI-P5x cells, without rucaparib) was 14.6% (active) and the inhibition ([14]; at 0.5 µM, stronger effect = higher value) was 5.33% (inactive). The inhibition ([14]; measured here: combination with BGB IC20, at 0.005 µM) was -20%, the inhibition ([14]; measured here: combination with BGB IC40, at 0.005 µM) was 59.9% and the inhibition ([14]; measured here: combination with BGB IC40, at 0.05 µM) was -36.1%. The inhibition ([14]; measured here: combination with cisplatin, at 0.5 µM, stronger effect = higher value) was 3.19%, the inhibition ([14]; measured here: combination with cisplatin, at 5 µM, stronger effect = higher value) was 92.6% and the inhibition ([15]; BGB combo, at 5 µM) was 89.3%. The inhibition ([15]; at 0.5 µM) was 32.1% (inactive), the inhibition ([15]; cisplatin combo, at 5 µM) was 93.5% and the inhibition ([15]; measured here: with BGB IC20 combination, at 0.5 µM) was 14.7%. For the same compound, the inhibition ([15]; measured here: with cisplatin IC20 combination, at 0.5 µM) was 43.5%, the inhibition ([15]; single agent, at 5 µM) was 91.8% and the inhibition ([16]; BGB IC20 combo, at 0.005 µM) was 18.5%. The inhibition ([16]; BGB IC40 combo, at 0.005 µM) was 13.6%, the inhibition ([16]; BGB IC40 combo, at 0.05 µM) was 80.5% and the inhibition ([16]; at 0.5 µM) was -14.5% (inactive). For the same compound, the inhibition ([16]; cisplatin combo, at 0.05 µM) was 79.9%, the inhibition ([16]; cisplatin combo, at 0.5 µM) was -13.5% and the inhibition ([16]; cisplatin combo, at 5 µM) was -13.1%. The inhibition ([16]; measured here: 5 uM single agent, at 5 µM) was -7.65%, the inhibition ([17]; at 0.5 µM) was 27.1% (inactive) and the inhibition ([17]; measured here: with BGB IC20, at 0.5 µM) was 35.5%. For the same compound, the inhibition ([17]; measured here: with BGB IC20, at 5 µM) was 78%, the inhibition ([17]; measured here: with cisplatin IC20, at 0.5 µM) was 16.8% and the inhibition ([17]; measured here: with cisplatin IC20, at 5 µM) was 94.9%. For the same compound, the inhibition ([17]; single agent, at 5 µM) was 79.3%, the inhibition ([18]; at 0.5 µM) was 12% (inactive) and the inhibition ([18]; measured here: BGB combination, at 0.5 µM) was 0.276%. It also gave an inhibition ([18]; measured here: BGB combination, at 5 µM) of 32.6%, an inhibition ([18]; measured here: cisplatin combination, at 0.5 µM) of -4.07% and an inhibition ([18]; measured here: cisplatin combination, at 5 µM) of 57.7%. For the same compound, the inhibition ([19]; at 0.5 µM) was 21.2% (inactive), the inhibition ([19]; cisplatin combination, at 0.5 µM) was 28.2% and the inhibition ([19]; cisplatin combination, at 5 µM) was 33.5%. The inhibition ([19]; measured here: BGB IC40 combination 0.05 uM, at 0.05 µM) was -29.9%, the inhibition ([19]; single agent, at 5 µM) was 41.3% and the inhibition ([20]; at 0.5 µM) was 16.5% (inactive). It also gave an inhibition ([20]; cisplatin combo, at 5 µM) of 59.1%, an inhibition ([20]; measured here: BGB IC40 combination, at 0.05 µM) of -1.59% and an inhibition ([20]; measured here: combination with cisplatin, at 0.5 µM) of 23.5%. It also gave an inhibition ([20]; single agent, at 5 µM) of 62.1%.
